From PubChem BioAssay AID493131 (Broad Institute, 2011)
Hit rate of the full screen: of about 340,000 compounds, about 3,300 (0.97%) were called active.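 How the source made its calls: active means mean activation above about 17%, with every replicate also reaching it (limit read from the data, passing the limit was not always enough); inconclusive means only one of the two conditions met; inactive means the rest.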 The list comes from a sample in which actives are over-represented; it also holds similar structures and randomly drawn compounds.

Biological target: Protein FosB (Mus musculus) (UniProt P13346)
Sequence (P13346 whole entry, looked up): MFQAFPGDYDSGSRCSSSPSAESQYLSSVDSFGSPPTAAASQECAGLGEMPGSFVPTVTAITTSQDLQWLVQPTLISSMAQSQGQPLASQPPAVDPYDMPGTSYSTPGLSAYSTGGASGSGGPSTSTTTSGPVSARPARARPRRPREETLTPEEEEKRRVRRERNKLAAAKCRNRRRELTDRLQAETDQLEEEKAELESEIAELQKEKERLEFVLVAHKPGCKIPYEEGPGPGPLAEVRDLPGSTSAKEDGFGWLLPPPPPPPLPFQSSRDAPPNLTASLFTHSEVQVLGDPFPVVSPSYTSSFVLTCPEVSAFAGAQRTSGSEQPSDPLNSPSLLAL
Experiment: activators of delta FosB homodimer, primary screen, biochemical, fluorescence polarization, TAMRA-CDK5 oligo, single point (AID 493131);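 further: fluorescence polarization rise as delta FosB binds a TAMRA Cdk5 AP-1 oligo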
Conditions: purified delta FosB, at 25 µM, stronger effect = higher value, percent of positive-control signal above neutral wells

Row | Structure (SMILES) | activation
1 | Cn1c(=O)c2c(nc(Br)n2CCSc2nc3ccccc3o2)n(C)c1=O | 1.42% (inactive)
2 | O=C(COc1ccc(/C=N/NC(=O)c2ccc(O)cc2)cc1)Nc1ccc([N+](=O)[O-])cc1 | -4.3% (inactive)
3 | COc1ccc(S(=O)(=O)N2CCCC2CNC(=O)C(=O)NC2CC2)cc1 (stereo not given) | -3.99% (inactive)
4 | NC(=O)Nc1ccc(C(=O)OCC(=O)NC2CCCc3ccccc32)cc1 (stereo not given) | 0.99% (inactive)
5 | CCCOc1ccc(C(=O)CCC(=O)OC(C)C(=O)Nc2ccc(NC(C)=O)cc2)cc1 (stereo not given) | 11.5% (inactive)
6 | COc1ccc(CCNC(=O)CSc2nc3[nH]ncc3c(=O)n2-c2cccc(C(F)(F)F)c2)cc1OC | 0.114% (inactive)
7 | N#Cc1c(/N=C/N2CCCC2)oc(-c2ccccc2)c1-c1ccccc1 | -4.67% (inactive)
8 | CCCc1nc2c([nH]1)C(c1cccnc1)C(C#N)=C(N)O2 (stereo not given) | -0.0522% (inactive)
9 | O=C(Cn1nnc(-c2ccccc2)n1)NCc1ccc2c(c1)OCO2 | 22.6% (active)
10 | COc1ccccc1NC(=O)Nc1nnc(Cc2ccc(F)cc2)s1 | -2.06% (inactive)
11 | Cc1nn(CC(=O)N2CCCCC2)c(=O)c2nn(-c3ccccc3)c(C)c12 | -5.62% (inactive)
12 | Cc1cc(C)cc(NC(=O)C(OC(=O)c2ccc(O)cc2)c2ccccc2)c1 (stereo not given) | 6.84% (inactive)
13 | O=C(N/C(=C\c1ccc([N+](=O)[O-])cc1)C(=O)N1CCCCC1)c1ccco1 | -1.72% (inactive)
14 | C/C(=N\N)c1c(-c2ccccc2)c2cc(Br)ccc2[nH]c1=O | -5.15% (inactive)
15 | Cc1nnc(NC(=O)c2ccc3nccnc3c2)s1 | 1.3% (inactive)
16 | NC(=O)c1cc(-c2cccnc2)nc2ccc(Br)cc12 | 0.097% (inactive)
17 | COc1cccc(CNC(=O)c2nnn(CC(=O)Nc3cc(C)ccc3C)c2N)c1 | 52.8% (active)
18 | COc1ccc(NC(=O)CCC(=O)Nc2nnc(C3CCCCC3)s2)cc1 | 23.2% (active)
19 | CCC(CO)Oc1cc(NC(=O)c2cccc(F)c2)c2ncn(C(C)C)c2c1 (stereo not given) | 7.98% (inactive)
20 | CCC(C)NC(=O)c1ccc(NC(=O)CC2SC(N3CCCCC3)=NC2=O)cc1 (stereo not given) | -9.42% (inactive)
21 | CC(Sc1nc(-c2ccccc2)cc(C(F)(F)F)n1)C(=O)Nc1ccc2c(c1)OCO2 (stereo not given) | 30.4% (active)
22 | O=C(CN1C(=O)c2cccc3cccc1c23)Nc1ccccc1 | 28.7% (active)
23 | CCn1c(=O)c2cc(C(=O)Nc3cccc(C(C)=O)c3)sc2c2ccccc21 | 73.2% (active)

Row | Structure (SMILES) | activation
24 | COc1cccc(N2CC(NS(=O)(=O)c3cccs3)CC2=O)c1 (stereo not given) | 0.171% (inactive)
25 | CCN(CC)c1ccc(S(=O)(=O)N2CCOCC2)cc1NC(=O)CSc1cccc[n+]1[O-] | 4.76% (inactive)
26 | COc1ccc(-n2c(SCC(=O)Nc3sc4c(c3C#N)CCCC4)nnc2-c2ccc(O)cc2)cc1 | 23.1% (active)
27 | Cc1c(/C=N\NC(=O)c2cc3ccccc3o2)c2ccccc2n1C | -8.02% (inactive)
28 | Clc1ccc(C2[C@H]3CN(CC4CCCCC4)[C@H](c4ccccc4)C34CC2(c2cccnc2)C4)cn1 (stereo not given in full) | 2.72% (inactive)
29 | CCCCN(C(=O)c1ccc(OC(F)(F)F)cc1)c1c(N)n(CCC)c(=O)[nH]c1=O | -2.28% (inactive)
30 | COc1ccccc1C1=Nc2cccc3cccc(c23)N1 | -1.27% (inactive)
31 | O=C(NCCCn1ccnc1)C1CCCN(S(=O)(=O)c2cc(Cl)ccc2Cl)C1 (stereo not given) | -4.73% (inactive)
32 | Cc1onc(-c2ccccc2Cl)c1C(=O)N(Cc1ccc(N(C)C)cc1)C(C)C | -12.7% (inactive)
33 | CCCCn1c(N)c(N(CCC(C)C)C(=O)c2ccc([N+](=O)[O-])o2)c(=O)[nH]c1=O | -0.599% (inactive)
34 | COc1ccccc1CNC(=O)COC(=O)CNS(=O)(=O)c1ccc(NC(C)=O)cc1 | 0.477% (inactive)
35 | Cn1nc(C(C)(C)C)c(NC(=O)c2sccc2Cl)c1C(C)(C)C | -8.28% (inactive)
36 | O=C1c2ccncc2C(=O)N1C1CCCCC1 | -3.57% (inactive)
37 | COc1cccc(CNC(=O)Cc2csc(Nc3nc(=S)[nH]c4ccccc34)n2)c1 | 12.2% (inactive)
38 | O=C1c2cccnc2C(Nc2ccc(S(=O)(=O)N3CCCCCC3)cc2)N1Cc1ccccc1 (stereo not given) | -10.2% (inactive)
39 | Cc1ccc(OCC(=O)Nc2ccccc2C(=O)NC2CC2)cc1 | -7.85% (inactive)
40 | Cc1ccccc1Nc1nc(N)nc(COC(=O)CCC(=O)c2ccc(F)cc2)n1 | -1.04% (inactive)
41 | CCN1CCN(c2cc3nc(C)n(Cc4ccccc4)c(=O)c3cc2NC(=O)c2ccccc2F)CC1 | 27.5% (active)
42 | CN(C)NC(=O)C(NC(=O)c1ccc(N)cc1)C12CC3CC(CC(C3)C1)C2 (stereo not given) | -3.81% (inactive)
43 | COc1ccc2sc(-c3ccc(N(C)C)cc3)c(-c3ccc4cc[nH]c4c3)c2c1 | -4.04% (inactive)
44 | Cc1ccc(OCc2cc(C(=O)N(C)CCn3ccnc3C)no2)cc1C | -7.77% (inactive)
45 | CN(C)CCN(C(=O)C1CCCCC1)c1nc2cc3c(cc2s1)OCO3 | 7.71% (inactive)
